Compounds with a hit are over-represented: about 3.1% of the library has one in this group of screens.
Tau FP inhib: blocks human tau fibril formation measured by polarization. P10636. K18 P301L tau heparin fibrillization, Alexa594 FP, 6 h. Potency, µM (titrated, usually from 57.7 µM), for the others: top-dose activity, negative = inhibition, most hits filed as inhibitors. 280,000 compounds, 0.39% hits. AID 1468; further: nearly all actives have a fitted effect of over 55% in size
Target sequence (P10636 561-689 P618L limits assumed): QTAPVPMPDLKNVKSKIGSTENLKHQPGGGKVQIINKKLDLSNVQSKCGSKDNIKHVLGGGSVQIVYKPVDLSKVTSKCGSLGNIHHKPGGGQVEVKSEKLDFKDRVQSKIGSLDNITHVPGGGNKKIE
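Read-out: fluorescence polarization of Alexa 594-labeled tau (0.24 uM), 555 nm excitation, 632 nm emission. Mixtures held 15 uM unlabeled K18 P301L, compound and 20 uM heparin, pH 7 acetate buffer, incubated 6 hr at 37 C.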
Tau fluor counter: counter-screen for tau fibril formation inhibitors. tau K18 P301L Alexa594 fluorescence, heparin fibrillization. Potency, µM (titrated, usually from 57.7 µM), for the others: top-dose activity change, negative = decrease. 280,000 compounds, 0.93% hits; further: nearly all actives have a fitted effect of over 55% in size
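Human K18 P301L tau (15 uM unlabeled plus 0.24 uM Alexa 594-labeled, final) in 100 mM sodium acetate pH 7 was mixed with compound and 20 uM heparin and incubated 6 hr at 37 C.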
Tau fibril ThT: blocks human tau fibril formation measured by thioflavin T; AID 1460; P10636; 270,000 compounds, 2.1% hits; Potency, µM (doses to about 57.4 µM), without a hit: at the top dose activity, negative = inhibition, actives largely listed as inhibitors; recombinant tau K18 P301L, heparin-induced fibrillization, ThT fluorescence; further: nearly all actives have a fitted effect of over 55% in size
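ThT emission at 510 nm, taken 1 hr after adding 30 uM dye, quantifies aggregates formed when 20 uM heparin acts on human tau K18 P301L for 6 hr at 37 C.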
TRb-SRC2 inh: disrupts binding of human TR beta to SRC2; P10828; TRbeta-SRC2 peptide binding, fluorescence polarization; receptor liganded with 1 µM T3; Potency, µM (doses to about 106 µM), for inactives: at the highest dose activity change, negative = inhibition, actives largely listed as inhibitors; 280,000 compounds, 0.065% hits; AID 1469;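 further: plate controls were bound peptide for no effect and peptide without receptor for full effect; nearly all actives have a fitted effect of over 50% in size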
Target sequence (P10828 whole entry, looked up): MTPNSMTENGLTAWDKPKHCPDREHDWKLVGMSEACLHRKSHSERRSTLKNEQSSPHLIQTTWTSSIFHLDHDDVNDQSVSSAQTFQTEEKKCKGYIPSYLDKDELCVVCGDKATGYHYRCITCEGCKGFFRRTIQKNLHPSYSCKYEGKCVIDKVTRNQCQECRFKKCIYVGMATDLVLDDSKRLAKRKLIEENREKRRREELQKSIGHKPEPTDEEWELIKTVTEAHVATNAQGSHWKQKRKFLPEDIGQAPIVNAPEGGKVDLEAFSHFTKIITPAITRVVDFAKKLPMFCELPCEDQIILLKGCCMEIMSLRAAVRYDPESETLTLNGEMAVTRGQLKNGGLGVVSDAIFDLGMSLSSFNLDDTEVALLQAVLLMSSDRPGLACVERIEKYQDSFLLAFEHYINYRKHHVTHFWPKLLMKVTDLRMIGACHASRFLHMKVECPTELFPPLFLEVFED
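Decrease in fluorescence polarization of 20 nM Texas Red SRC2 coactivator peptide flagged inhibition of its binding to 0.6 uM TRb LBD; 1 uM T3 included, incubation 5 hr, ex 555/em 632 nm.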
TR SRC2 fluor cs: Texas Red fluorescence interference in TRb-SRC2 counter-screen | TRb/SRC2 Texas Red total fluorescence interference | Potency, µM (doses to about 106 µM), without a hit: at the highest dose fluorescence change, negative = quenching | 280,000 compounds, 0.29% hits | AID 1479; active means well fitted curve in either direction with a large enough effect; inconclusive means small, poorly fitted or top-dose-only effect
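Human TRβ ligand-binding domain (0.6 uM) and Texas Red SRC2 peptide (20 nM) in Tris buffer with 1 uM T3 and 5% DMSO were incubated with pinned compound for 5 hr at ambient temperature. Total fluorescence was computed as S + 2P (555/632 nm).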
An asterisk follows results filed as active; ? = inconclusive; . = no result given; [ ] = dose if it differs, or a comment. Unless noted, the call rests on the fitted dose curve; in most records, active means well fitted curve in the direction sought with a large enough effect; inconclusive means small, poorly fitted or top-dose-only effect, or another doubt; inactive means no such curve, though single readings can be large; an effect the other way counts as inactive or inconclusive. Unless noted, on the % scale 0 is the no-effect control and ±100 the full control effect; potency means the concentration at half of the fitted maximal effect.

SMILES	Tau FP inhib	Tau fluor counter	Tau fibril ThT	TRb-SRC2 inh	TR SRC2 fluor cs
Cc1nc(-c2ccc(S(=O)(=O)NCc3ccc(F)cc3)cc2)co1	-5%	-3%	4%	-1%	-4%
Cc1ccc(/C=N/NC(=O)c2cccc(S(=O)(=O)Nc3ccccc3Cl)c2)o1	5%	-16%	-12%	6%	-1%
CCSc1nc2ccccc2n1C(=O)/C=C/c1ccc(OC)c(OC)c1	7.9µM*	-23%	7.9µM*	-4%	0%
CCOc1ccc(Nc2ncnc3ccc([N+](=O)[O-])cc23)cc1	16%	-16%	10µM*	-4%	-6%
CCc1cccc(C)c1N(C(=O)CS(=O)(=O)O)[C@@H](C)COC	.	.	.	8%[201 µM]	-3%[201 µM]
CCC1=NN2C(=N)/C(=C\c3ccc(OCc4cc(=O)n5nc(CC)sc5n4)c(OC)c3)C(=O)N=C2S1	-11%	-22%	11µM*	4%	-2%
COc1ccc2c(c1)Cc1sc(NC(C)=O)nc1-2	?	?	32µM*	2%	-6%
CN(C)c1ccc(-c2nc(-c3cccs3)c(-c3cccs3)[nH]2)cc1	-1%	10µM*[quencher]	?	-3%	-3%
CS(=O)(=O)c1ccc(S(=O)CC(=O)Oc2ccc(Cl)cc2)c([N+](=O)[O-])c1 (stereo unspecified)	?	-25%	3.5µM*	-5%	-5%
O=C(CCNc1ccc(Br)cc1)c1cccc([N+](=O)[O-])c1	?	28µM*[quencher]	?	3%	-3%
Cn1c(=O)c2c(nc(N/N=C/c3ccc(OC(=O)c4ccco4)cc3)n2Cc2ccc(F)cc2)n(C)c1=O	10%	7.1µM*[quencher]	?	3%	-2%
CCOc1cc2c3c(c1)C(C)=CC(C)(C)N3C(=O)C2=O	-5%	-21%	?	-3%	-5%
O=C(COc1ccccc1Cl)Nc1nnc(S(=O)(=O)N2CCCC2)s1	-1%	?	?	-3%	-1%
O=C(N/N=C/c1cccc(OC(=O)c2ccc3c(c2)OCO3)c1)c1cncc(Br)c1	?	?	?	?	-14%
C/C=C1/C(=O)C[C@H]2[C@@H]3CCC4=CC(=O)CC[C@]4(C)[C@H]3CC[C@]12C	.	.	.	-1%	-1%
COc1ccc2[nH]c(C(=O)c3ccccc3)cc2c1	-4%	-8%	-14%	-3%	-2%
C=CCn1c(C)cc(C(=O)COC(=O)c2ccc(N)c([N+](=O)[O-])c2)c1C	-9%	25µM*[quencher]	?	-4%	3%
CN(C)c1ccc(C(=S)N2CCCCCC2)cc1	?	?	25µM*	-7%	1%
CCOC(=O)c1cnc(N2CCN(c3cccc(C)c3C)CC2)c2ccccc12	4%	-1%	-12%	-4%	-1%
CC(=O)c1c(C)oc2ccc(NS(=O)(=O)c3cccs3)cc12	3%	-10%	-3%	-6%	-2%
COc1ccc2nc(/C(C#N)=C\c3ccc(Oc4ccc([N+](=O)[O-])cn4)cc3)[nH]c2c1	-13%	?	5µM*	1%	-5%
Cc1ccc(NS(=O)(=O)c2ccc3nc(-c4ccccc4)[nH]c3c2)c(Br)c1	?	?	8%	4%	0%
S=C(NCc1ccco1)Nc1cc(-c2ccccc2)[nH]n1	1%	-12%	-1%	1%	-7%
Cc1cccc(NC(=O)Cn2c(O)c(N=NC(=O)c3ccccc3O)c3ccccc32)c1	0%	?	16µM*	-1%	-1%
CC(=O)Nc1ccc(Nc2ccc3cc(S(=O)(=O)N4CCCCC4)ccc3n2)cc1	14%	14µM*[quencher]	?	4%	-6%
SMILES	Tau FP inhib	Tau fluor counter	Tau fibril ThT	TRb-SRC2 inh	TR SRC2 fluor cs
COc1cc(/C=C/c2ccc3cccc([N+](=O)[O-])c3n2)ccc1OCC#N	-9%	?	?	1%	-8%
Cc1cc(C)cc(NC(=O)Nc2ccc(-n3ccc(C(F)(F)F)n3)cc2)c1	18µM*	?	3%	0%	-7%
COc1ccc(NC(=S)Nc2ccc(C)c(S(=O)(=O)N3CCCCC3)c2)cc1	?	32µM*[quencher]	4%	4%	1%
Cc1cc(C)c(O)c(N)c1	-17%	-25%	22µM*	-3%	-3%
CSc1ccc(C(=O)C2CCCN(C(=O)c3ccc4c(c3)no[n+]4[O-])C2)cc1 (stereo unspecified)	?	?	28µM*	-2%	1%
Cc1ccc(C=Nc2ccccc2C(N)=O)o1	4%	-4%	-15%	-6%	2%
N#CC(c1ccc(Cl)cc1)N1CCOCC1 (stereo unspecified)	-1%	0%	-5%	3%	-2%
COc1ccc(N2C(=O)C3CC(C)=C(C)CC3C2=O)c(OC)c1 (stereo unspecified)	-10%	-13%	-6%	13%	0%
CCc1nnc(SCc2cccc(Cl)c2)c2cc3sccc3n12	-4%	-29%	?	-15%	25µM*[quencher]
COc1ccc(S(=O)(=O)n2nc(C)c(S(=O)(=O)N3CCCCC3)c2C)cc1	-2%	7%	0%	1%	0%
Cc1ccc(-c2[nH]ncc2/C=N/n2c(COc3ccccc3)nc3ccccc3c2=O)cc1	2%	0%	9%	-5%	3%
Cc1ccccc1C(=O)NC1(C(F)(F)F)N=C(c2ccccc2)N(Cc2ccccc2)C1=O (stereo unspecified)	-1%	?	?	-3%	10µM*[quencher]
COc1c(C)cccc1C(=O)NC(=S)Nc1cccc2nsnc12	?	-27%	25µM*	3%	0%
CN1C(=O)C(Cl)(Cl)C(=O)c2ccccc21	7.1µM*	-20%	4µM*	-3%	-3%
Cc1ccc(C(=O)OCc2cc(=O)n3nc(CC(C)C)sc3n2)cc1	-1%	11%	9%	-7%	?
O=C(Cn1cnc2onc(-c3ccc(F)cc3)c2c1=O)Nc1ccc(F)c(Cl)c1	?	?	?	0%	-21%
CC1CCCCN1C(=O)Cn1cc(/C=C2/C(=O)Nc3ccccc32)c2ccccc21 (stereo unspecified)	15%	?	10µM*	5%	-10%
Cc1nc(Nc2ccc(C(=O)O)cc2)nc(Nc2ccc(C(=O)O)cc2)c1[N+](=O)[O-]	0%	-8%	?	-5%	-7%
O=C(CSc1oc(-c2ccc(F)cc2)nc1S(=O)(=O)c1ccccc1)NC1CCCCC1	-10%	-20%	-8%	-6%	1%
N#C/C(=C\c1ccc(-c2ccccc2[N+](=O)[O-])o1)C(N)=O	-6%	-13%	-10%	2%	-1%

Screens (PubChem)
